Data published in the supplement of paper PMC8728848.
Only a selection was taken, and the strongest signals are over-represented in it overall.

Tests used:
Assay in all cases: glycan array binding signal (z-score within array); higher = stronger binding
Conditions in all cases: glycan notation: IUPAC condensed, linker removed
[1] = molecular target: Fuc(a1-2)Gal(b1-3)GalNAc(b1-3)Gal(a1-4)Gal(b1-4)Glc
Method in brief: (§1)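 Arrays were curated from the Consortium for Functional Glycomics database, 3228 in total, and kept only where the protein sequence was available. Binding is expressed as a within-array Z-score. This score was averaged across arrays of the same protein sequence at different concentrations or buffers and across linkers, and negative values can be read as non-binding.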

[2] = molecular target: Fuc(a1-2)Gal(b1-4)GlcNAc(b1-2)[Fuc(a1-2)Gal(b1-4)GlcNAc(b1-4)]Man(a1-3)[Fuc(a1-2)Gal(b1-4)GlcNAc(b1-2)Man(a1-6)]Man(b1-4)GlcNAc(b1-4)GlcNAc
Method in brief: as §1

[3] = molecular target: Fuc(a1-2)Gal(b1-4)[Fuc(a1-3)]GlcNAc
Method in brief: as §1

[4] = molecular target: Fuc(a1-2)Gal(b1-4)[Fuc(a1-3)]GlcNAc(b1-2)Man(a1-3)[Fuc(a1-2)Gal(b1-4)[Fuc(a1-3)]GlcNAc(b1-2)Man(a1-6)]Man(b1-4)GlcNAc(b1-4)[Fuc(a1-6)]GlcNAc
Method in brief: as §1

[5] = molecular target: Fuc(a1-2)[Gal(a1-3)]Gal(b1-3)GalNAc(b1-3)Gal(a1-4)Gal(b1-4)Glc
Method in brief: as §1

[6] = molecular target: Fuc(a1-2)[Gal(a1-3)]Gal(b1-4)GlcNAc
Method in brief: as §1

[7] = molecular target: Fuc(a1-2)[GalNAc(a1-3)]Gal(b1-4)GlcNAc(b1-3)GalNAc
Method in brief: as §1

[8] = molecular target: Fuc(a1-2)[GalNAc(a1-3)]Gal(b1-4)GlcNAc(b1-6)GalNAc
Method in brief: as §1

[9] = molecular target: Fuc(a1-3)[Gal(b1-4)]GlcNAc(b1-2)Man(a1-3)[Fuc(a1-3)[Gal(b1-4)]GlcNAc(b1-2)Man(a1-6)]Man(b1-4)GlcNAc(b1-4)GlcNAc
Method in brief: as §1

[10] = molecular target: Fuc(a1-3)[Gal(b1-4)]GlcNAc(b1-3)GalNAc
Method in brief: as §1

[11] = molecular target: Gal(a1-3)Gal(b1-3)[Fuc(a1-4)]GlcNAc(b1-2)Man(a1-3)[Gal(a1-3)Gal(b1-3)[Fuc(a1-4)]GlcNAc(b1-2)Man(a1-6)]Man(b1-4)GlcNAc(b1-4)GlcNAc
Method in brief: as §1

[12] = molecular target: Gal(a1-3)Gal(b1-4)GlcNAc(b1-2)Man(a1-3)[Gal(a1-3)Gal(b1-4)GlcNAc(b1-2)Man(a1-6)]Man(b1-4)GlcNAc(b1-4)GlcNAc
Method in brief: as §1

[13] = molecular target: Gal(a1-3)Gal(b1-4)[Fuc(a1-3)]GlcNAc(b1-2)Man(a1-3)[Gal(a1-3)Gal(b1-4)[Fuc(a1-3)]GlcNAc(b1-2)Man(a1-6)]Man(b1-4)GlcNAc(b1-4)GlcNAc
Method in brief: as §1

[14] = molecular target: Gal(a1-4)Gal(b1-3)GlcNAc(b1-2)Man(a1-3)[Gal(a1-4)Gal(b1-3)GlcNAc(b1-2)Man(a1-6)]Man(b1-4)GlcNAc(b1-4)GlcNAc
Method in brief: as §1

[15] = molecular target: Gal(b1-3)GlcNAc(b1-2)Man(a1-3)[Gal(b1-3)GlcNAc(b1-2)Man(a1-6)]Man(b1-4)GlcNAc(b1-4)GlcNAc
Method in brief: as §1

[16] = molecular target: Gal(b1-3)GlcNAc(b1-3)Gal(b1-4)GlcNAc
Method in brief: as §1

[17] = molecular target: Gal(b1-3)[Neu5Ac(a2-6)]GlcNAc(b1-4)Gal(b1-4)Glc
Method in brief: as §1

[18] = molecular target: Gal(b1-4)GlcNAc(b1-3)Gal(b1-4)GlcNAc(b1-2)[Gal(b1-4)GlcNAc(b1-3)Gal(b1-4)GlcNAc(b1-6)]Man(a1-6)[Gal(b1-4)GlcNAc(b1-3)Gal(b1-4)GlcNAc(b1-2)Man(a1-3)]Man(b1-4)GlcNAc(b1-4)[Fuc(a1-6)]GlcNAc
Method in brief: as §1

[19] = molecular target: Gal(b1-4)GlcNAc(b1-3)Gal(b1-4)GlcNAc(b1-3)Gal(b1-4)GlcNAc(b1-2)Man(a1-3)[Gal(b1-4)GlcNAc(b1-3)Gal(b1-4)GlcNAc(b1-3)Gal(b1-4)GlcNAc(b1-2)Man(a1-6)]Man(b1-4)GlcNAc(b1-4)GlcNAc
Method in brief: as §1

[20] = molecular target: Gal(b1-4)GlcNAc(b1-3)Gal(b1-4)GlcNAc(b1-3)Gal(b1-4)GlcNAc(b1-2)[Gal(b1-4)GlcNAc(b1-3)Gal(b1-4)GlcNAc(b1-3)Gal(b1-4)GlcNAc(b1-6)]Man(a1-6)[Gal(b1-4)GlcNAc(b1-3)Gal(b1-4)GlcNAc(b1-3)Gal(b1-4)GlcNAc(b1-2)Man(a1-3)]Man(b1-4)GlcNAc(b1-4)[Fuc(a1-6)]GlcNAc
Method in brief: as §1

[21] = molecular target: Gal(b1-4)GlcNAc(b1-3)Gal(b1-4)GlcNAc(b1-3)Gal(b1-4)GlcNAc(b1-3)Gal(b1-4)GlcNAc(b1-2)Man(a1-3)[Gal(b1-4)GlcNAc(b1-3)Gal(b1-4)GlcNAc(b1-3)Gal(b1-4)GlcNAc(b1-3)Gal(b1-4)GlcNAc(b1-2)Man(a1-6)]Man(b1-4)GlcNAc(b1-4)[Fuc(a1-6)]GlcNAc
Method in brief: as §1

[22] = molecular target: Gal(b1-4)GlcNAc(b1-3)Gal(b1-4)GlcNAc(b1-3)[Gal(b1-4)GlcNAc(b1-3)Gal(b1-4)GlcNAc(b1-6)]GalNAc
Method in brief: as §1

[23] = molecular target: Gal(b1-4)GlcNAc(b1-6)[Gal(b1-4)GlcNAc(b1-3)]GalNAc
Method in brief: as §1

[24] = molecular target: Gal6S(b1-4)GlcNAc6S
Method in brief: as §1

[25] = molecular target: GalNAc(b1-3)GlcNAc
Method in brief: as §1

[26] = molecular target: GalNAc(b1-4)GlcNAc(b1-2)Man(a1-3)[GalNAc(b1-4)GlcNAc(b1-2)Man(a1-6)]Man(b1-4)GlcNAc(b1-4)GlcNAc
Method in brief: as §1

[27] = molecular target: Glc(b1-4)Glc
Method in brief: as §1

B1: PX14343E-bfa-545-24-545 (Bacteroides fragilis) (protein)
chain: LDRYPQEELSDGSFWKTPDDANKVVSDLYGYLSTWDQDNDINSDNATMGIKWAAGNVSKGIYDPADQGWSGDYANVRQCNLILSKIDEIPDYPEADKTKALGQVYFFRAYIYFNLIRSFGDVPYIDKPLDLKDMEGITRMPRAEVYEKIMADFDKAIAALPTEWGASDYGRVTKGAAMAMKARAALYYGNWDTAATEAKNVMDLGLYELYDKDNTGKYAELFWEKADGCDEFILVTQFNYPDKTHYLMGWECFPTKGWGGMNPTQSLVDAFEDSEGAPISKSKIYDPTDPFKNRDPRLEVDILHDGEEMYGVTIKVAPLASSGSTGINQHNDATETGYYGQKWLDPSLDPLSDGWNMGKDWVHIRYAEVLLTYAEAKNELQGLDPEAFDAVNQVRRRVGMPELQNTDPSKPTYCATQDDLRQRIRNEWRVEFCLEGGKRMWDIRRWGIAKDVLNAPFEGLKYKIVDNPNDPDKKVDGGKMCILYQGDPIILSGSRYSDNNYLFPVPQSEIDLNPALTQNPGY
[1]
  glycan array binding signal (z-score): -0.281
[2]
  glycan array binding signal (z-score): -0.211
[3]
  glycan array binding signal (z-score): -0.665
[4]
  glycan array binding signal (z-score): 0.859
[5]
  glycan array binding signal (z-score): -0.61
[6]
  glycan array binding signal (z-score): -0.855
[7]
  glycan array binding signal (z-score): -0.508
[8]
  glycan array binding signal (z-score): 0.103
[9]
  glycan array binding signal (z-score): 4.63
[10]
  glycan array binding signal (z-score): 1.3
[11]
  glycan array binding signal (z-score): 2.95
[12]
  glycan array binding signal (z-score): 4.55
[13]
  glycan array binding signal (z-score): 3.48
[14]
  glycan array binding signal (z-score): 2.18
[15]
  glycan array binding signal (z-score): 0.652
[16]
  glycan array binding signal (z-score): -0.675
[17]
  glycan array binding signal (z-score): -0.838
[18]
  glycan array binding signal (z-score): 1.62
[19]
  glycan array binding signal (z-score): 3.79
[20]
  glycan array binding signal (z-score): 4.56
[21]
  glycan array binding signal (z-score): 2.87
[22]
  glycan array binding signal (z-score): 2.88
[23]
  glycan array binding signal (z-score): -0.034
[24]
  glycan array binding signal (z-score): -0.429
[25]
  glycan array binding signal (z-score): 0.169
[26]
  glycan array binding signal (z-score): 1.25
[27]
  glycan array binding signal (z-score): 0.195
